Most compounds without a hit are left out; they make up all but 4.2% or so of the library.
V-ATPase pHluor: regulators of yeast V-ATPase proton transport; S. cerevisiae, pHLuorin cytosolic pH fluorescence; hit rate 0.37% among 350,000; response, % at 10 µM; in the data active = response mostly above about 7.3%, no sharp cut-off; inactive = mostly below about 5.4%; note: actives read high
tim23-1 inh: growth inhibitors of tim23-1 mutant yeast; inhibition, % at 20 µM; S. cerevisiae tim23-1 growth, BacTiter-Glo luminescence, 24 h; hit rate 1.3% among 330,000;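 active = growth inhibition of the mutant yeast at or above 50%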;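 note: temperature-sensitive mutant grown at 25 °C; plate controls were DMSO-treated mutant yeast for no effect and medium wells lacking yeast for full effect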
tim10-1 inh: growth inhibitors of tim10-1 mutant yeast. S. cerevisiae tim10-1 ts strain growth, BacTiter-Glo, 24 h. inhibition, % at 20 µM. hit rate 2.2% among 330,000. AID 463190;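 active = inhibition of at least 40%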;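 note: mutant grown at 25 °C; 0% = DMSO wells with yeast and 100% = wells holding no yeast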
TIM10 inh: inhibits growth of TIM10 yeast strain; inhibition, % at 10 µM; S. cerevisiae TIM10 strain growth, BacTiter-Glo luminescence, 24 h; hit rate 1.4% among 330,000;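 active = inhibition of 40% or more at the single tested concentration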;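 note: wild-type TIM10 isogenic control strain grown at permissive 25 °C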
NALP1 yeast inh: inhibitors of NALP1 inflammasome in yeast. S. cerevisiae NALP1/ASC/caspase-1 growth, X-gal OD620, 72 h. AID 2071. hit rate 0.61% among 280,000. inhibition, % at 10 µM; in the data active = inhibition mostly above about 24%, no sharp cut-off; inactive = mostly below about 32%
NLRP3 yeast inh: blocks the NALP3 inflammasome reconstituted in yeast; Yeast reconstituted NLRP3/ASC/caspase-1, beta-gal luminescence, 24 h; inhibition, % at 10 µM; AID 2825; hit rate 0.39% among 330,000;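 active = inhibition of 50% or more; inactive = inhibition below 50%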;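 note: plate controls were induced DMSO wells for no effect and uninduced yeast grown without galactose for full effect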
tim10-1 conf: tim10-1 yeast growth inhibition, confirmed | AID 463213 | hit rate 56% among 7,400 | S. cerevisiae tim10-1 ts strain growth, BacTiter-Glo, 24 h | inhibition, % at 20 µM | shares compounds with tim10-1 inh;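 active = inhibition of yeast growth at or above a set limit in either of two repeat tests at 20 µM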;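 note: tim10-1 mutant grown at permissive 25 °C to find synthetic lethal compounds; 0% = DMSO yeast wells and 100% = medium wells without yeast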
TIM10 conf: confirmation of TIM10 yeast growth inhibitors. inhibition, % at 10 µM. S. cerevisiae tim10 strain growth, BacTiter-Glo luminescence, 24 h. shares compounds with TIM10 inh. hit rate 63% among 4,600. AID 463215;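 active = inhibition of yeast growth at or above a set limit in either of two replicates at 10 µM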;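 note: this counterscreen used the strain with wild-type TIM10; 0% = yeast with DMSO and 100% = medium wells lacking yeast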
tim23-1 conf: confirmation of tim23-1 mutant yeast growth inhibitors; shares compounds with tim23-1 inh; S. cerevisiae tim23-1 growth, BacTiter-Glo luminescence, 24 h; inhibition, % at 20 µM; hit rate 83% among 4,400; AID 463218;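 active = inhibition above about 39% in either of two replicate wells at 20 µM, limit read from the data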;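 note: temperature-sensitive tim23-1 mutant grown at 25 °C; 0% = DMSO wells with yeast and 100% = medium wells without yeast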
Starred values were filed as active, the others as inactive; / = not tested or not shown.

SMILES	V-ATPase pHluor	tim23-1 inh	tim10-1 inh	TIM10 inh	NALP1 yeast inh	NLRP3 yeast inh	tim10-1 conf	TIM10 conf	tim23-1 conf
Fc1ccc(C2Nc3cccc4cccc(c34)N2)cc1	2	57*	45*	31	12	-3	30	/	51*
COc1cccc(CSc2nc3ccccc3cc2C=O)c1	0	71*	49*	46*	8	41	44*	53*	78*
CC1CCN(c2nc(-c3ccncc3)nc3ccccc23)CC1	-3	-4	-24	19	0	-6	/	/	/
CCOc1cc(C(=O)NCc2ccc(-c3nc4ccccc4o3)cc2)cc(OCC)c1OCC	-1	-3	-2	-3	0	-2	/	/	/
CC1CCCC(NS(=O)(=O)c2ccc3c(c2)OCCO3)C1C (configuration not stated)	6	52*	57*	34	27*	36	48*	/	59*
COc1ccc(C(=O)Nc2nc3ccccc3[nH]2)cc1OC	-2	1	15	-3	2	9	/	/	/
CCc1ccc(NC(=S)N(Cc2ccc(Cl)cc2)Cc2ccc(C(=O)O)cc2)cc1	0	37	8	6	1	15	/	/	/
COc1ccc(NC(=S)NCCc2c[nH]c3ccccc23)c(OC)c1	0	-9	34	-2	12	12	/	/	/
CC(C)(C)N=Cc1c(O)ccc2oc3c(c12)CCCC3	-2	63*	41*	34	12	9	33*	/	64*
COC(=O)c1c(NC(=O)c2ccc([N+](=O)[O-])o2)sc2c1CCN(C(C)C)C2	-1	91*	91*	94*	6	16	91*	98*	92*
Cc1ccc(SCC(=O)OCn2nnc3ccccc3c2=O)cc1C	1	67*	42*	26	9	1	26	/	51*
COc1ccc(/C=C/C(=O)c2cc(F)ccc2OC(=O)c2ccc(OC)c(OC)c2)cc1OC	-2	52*	50*	54*	26	15	46*	29	56*
O=C(CSc1ccccc1F)NCC(c1ccco1)N1CCCCC1 (configuration not stated)	3	/	/	/	/	/	/	/	/
O=[N+]([O-])c1ccc(NC(=S)N2CCc3ccccc32)cc1	2	54*	49*	35	2	31	42*	/	49*
Cc1ccc(S(=O)(=O)CCC(=O)Nc2nc(-c3ccncc3)cs2)cc1	-2	4	11	-7	3	7	/	/	/
N#C/C(=C\c1ccccc1)C(=O)NC1CC1	-3	28	14	23	17	21	/	/	/
Cc1c(C(=O)OCC(=O)N(C)c2ccccc2)oc2ccccc12	-1	56*	49*	36	6	25	44*	/	60*
Cc1c(C(=O)OCC(=O)N(C)Cc2ccccc2)oc2ccccc12	0	46	33	0	/	28	/	/	/
O=C(OCn1ncc(Br)c(Br)c1=O)c1ccccc1Cl	-4	73*	58*	77*	7	-27	50*	-9	23
O=C1CCCCC1C1(O)C(=O)Nc2ccccc21 (configuration not stated)	-2	/	/	/	/	/	/	/	/
Cc1ccc(C2C3=C(CC(C)(C)CC3=O)N=C3c4ccccc4C(=O)C32)cc1 (configuration not stated)	5	28	20	17	-21	9	/	/	/
Nc1c(Cl)nc(-c2ccccc2)nc1Cl	-2	19	10	19	3	-1	/	/	/
O=C(COc1ccc(Br)cc1Cl)NC(=O)NC1CCCC1	2	56*	42*	26	/	5	41*	/	55*
